Calls of active or inactive are those of the source.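 The calls were made as follows, unless noted: active = inhibition above 20% together with a positive visual image hit; inconclusive = visual image hit but inhibition not above 20%; inactive = no visual image hit.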
What was measured:
[1] = inhibitors of TNFa-induced NFkB p65 translocation, primary screen, imaging, HUVEC, MLSMR starter and 10KST1 sets (AID 438); conditions: HUVEC TNFa-induced p65 nuclear translocation; cell count: measured here: nuclei count (cytotoxicity indicator), at 2.08 µM; inhibition: at 2 µM, stronger effect = higher value, 0% TNFa-plus-vehicle, 100% no-TNFa wells;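 also: compound added about 3h40 before a 20 min TNFalpha stimulation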;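 as to inhibition: signal is the nuclear over cytoplasmic p65 intensity ratio per well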
[2] = inhibitors of mutant huntingtin aggregation, primary screen, imaging, exon1htt(103Q)mCFP cells, high-content imaging (AID 483;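 active = visual image review flags a hit and inhibition of aggregation exceeds 20%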;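 also: compound exposure lasted 3 days before fixation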;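 as to nuclei count: percent of the per-plate median nuclei count of sample wells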); conditions: exon1htt(103Q)mCFP cell line, aggregate imaging, at 2 µM; inhibition of aggregation: stronger effect = higher value; nuclei count: measured here: cell count, toxicity
[3] = inhibitors of E-selectin induction by TNFa, primary screen, imaging, HUVEC, immunofluorescence, MLSMR starter and 10KST1 sets (AID 487;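 active = visually confirmed hit in the image check and inhibition above 20%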;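 as to inhibition: signal is fraction of cell area covered by stained E-selectin grains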;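 as to nuclei count: 100% = median nuclei count of all wells on the same plate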); conditions: HUVEC TNFalpha-induced E-selectin immunofluorescence imaging, at 2 µM; inhibition: stronger effect = higher value; nuclei count: measured here: cell number, toxicity
[4] = molecular target: Voltage-gated potassium channel subunit beta-2 (Rattus norvegicus) (UniProt P62483); experiment: KvBeta enzyme negative modulators, primary screen, biochemical, NADPH fluorescence (AID 622;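 active = fluorescence slope higher than the sample average by over 3 SD, cut at about -0.22 in these data, passing the limit was not always enough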;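 also: slope of raw intensity against log time taken from 70 to 1610 s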); conditions: recombinant KvBeta, 4-cyanobenzaldehyde reduction, at 10 µM, stronger effect = higher value
Chain of Voltage-gated potassium channel subunit beta-2 (Rattus norvegicus) (P62483 whole entry, looked up): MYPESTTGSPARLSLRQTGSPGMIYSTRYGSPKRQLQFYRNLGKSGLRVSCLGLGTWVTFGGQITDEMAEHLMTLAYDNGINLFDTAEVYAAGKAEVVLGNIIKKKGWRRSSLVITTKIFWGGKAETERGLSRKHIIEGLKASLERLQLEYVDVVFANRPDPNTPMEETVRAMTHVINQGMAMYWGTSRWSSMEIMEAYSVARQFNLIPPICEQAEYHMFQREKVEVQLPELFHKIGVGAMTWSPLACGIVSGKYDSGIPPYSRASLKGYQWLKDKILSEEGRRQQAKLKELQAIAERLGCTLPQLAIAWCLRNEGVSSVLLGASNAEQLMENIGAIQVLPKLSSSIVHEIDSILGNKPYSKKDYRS

[5] = molecular target: Voltage-gated potassium channel subunit beta-2 (Rattus norvegicus) (UniProt P62483); experiment: KvBeta positive modulators, primary screen, biochemical, NADPH fluorescence (AID 623;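 active = NADPH fluorescence slope more negative than the mean of all samples by about 3 SD, 99.7% confidence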;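 also: fluorescence intensity change per second fitted from 20 to 320 s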); conditions: Recombinant KvBeta, NADPH fluorescence decrease slope, 10 min; at 10 µM; stronger effect = lower value
[6] = molecular target: Alpha-2C adrenergic receptor (Homo sapiens) (UniProt P18825); experiment: modulators of alpha2C/GIRK thallium flux, primary screen, cell-based, HEK293 alpha2C/GIRK1/2 (AID 624;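 active = fluorescence slope after compound addition differing from the mean of all screened samples at 99.7% confidence, in either direction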;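 also: slope of fluorescence ratio to pre-addition baseline per second over 15 to 24 s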); conditions: thallium flux BTC fluorescence, at 10 µM, actives lie on both sides
Chain of Alpha-2C adrenergic receptor (Homo sapiens) (P18825 whole entry, looked up): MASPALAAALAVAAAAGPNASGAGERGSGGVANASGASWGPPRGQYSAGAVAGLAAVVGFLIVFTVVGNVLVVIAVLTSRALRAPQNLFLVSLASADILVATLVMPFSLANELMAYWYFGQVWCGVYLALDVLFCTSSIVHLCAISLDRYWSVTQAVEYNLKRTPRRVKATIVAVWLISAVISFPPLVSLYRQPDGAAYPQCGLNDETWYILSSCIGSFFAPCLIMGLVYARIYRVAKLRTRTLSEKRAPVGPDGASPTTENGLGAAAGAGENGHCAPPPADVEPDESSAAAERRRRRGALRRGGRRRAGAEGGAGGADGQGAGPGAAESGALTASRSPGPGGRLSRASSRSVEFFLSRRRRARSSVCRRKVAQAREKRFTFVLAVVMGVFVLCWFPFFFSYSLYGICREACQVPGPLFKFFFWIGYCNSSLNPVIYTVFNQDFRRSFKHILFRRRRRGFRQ

[7] = inhibitors of Sendai virus-induced IRF3 signaling, primary screen, TLR/RLR signaling modifier project, cell-based, Sendai virus stimulus, luciferase, 10K MLSCN set (AID 602276;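 active = inhibition at or above 50% at 10 µM; inactive = inhibition below 50%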;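 also: firefly luciferase from ISG56 promoter only with Renilla not read in this screen; 0% = Sendai virus plus DMSO and 100% = medium plus DMSO without virus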); conditions: HEK293 RL24 IRF3 luciferase reporter, at 10 µM, stronger effect = higher value
[8] = inhibitors of poly I:C-induced TLR3 signaling, primary screen, cell-based, poly I:C stimulus, luciferase, 10K MLSCN set (AID 602277;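 active = inhibition of the reporter signal at or above 50%; inactive = inhibition below 50%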); conditions: HEK293-TLR3 RL24 IRF3 luciferase reporter, at 10 µM, stronger effect = higher value

| SMILES | cell count [1] | inhibition [1] | inhibition of aggregation [2] | nuclei count [2] [%] | inhibition [3] | nuclei count [3] [%] | fluorescence slope [4] | NADPH fluorescence slope [5] | slope [6] | inhibition [7] | inhibition [8] |
| --- | --- | --- | --- | --- | --- | --- | --- | --- | --- | --- | --- |
| Cc1nc2ccccc2c2oc(C(=O)NCCN3CCCCC3C)cc12 (centres undefined) | 558 | 5.4% (inactive) | 15.4% (inactive) | 87.5 | -1.3% (inactive) | 120 | -0.614 (inactive) | -3.9e-05 (inactive) | 0.00617 (inactive) | 7.56% (inactive) | 66.5% (active) |
| CCn1c(C)cc(=S)c2ccccc21 | 587 | -5.3% (inactive) | -16.1% (inactive) | 105 | -56.4% (inactive) | 90.4 | -0.611 (inactive) | -2.2e-05 (inactive) | 0.00608 (inactive) | 1.4% (inactive) | 12.6% (inactive) |
| O=c1[nH]cnc2c1C1(CCCC1)Cc1ccccc1-2 | 381 | -10.6% (inactive) | 19.5% (inactive) | 87 | -22.8% (inactive) | 110 | -0.274 (inactive) | -1.9e-05 (inactive) | 0.00586 (inactive) | 9.37% (inactive) | 35.4% (inactive) |
| COc1cc(NC(=O)c2cccs2)cc(OC)c1 | 306 | -14.2% (inactive) | 33% (inactive) | 82.6 | -201% (inactive) | 96.7 | -0.337 (inactive) | -4.5e-05 (inactive) | 0.00448 (inactive) | -38.7% (inactive) | -64.2% (inactive) |
| O=C(CCN1CCc2ccccc2C1)Nc1ccc2c(c1)OCO2 | 413 | 2.9% (inactive) | 14.5% (inactive) | 96.1 | -84.4% (inactive) | 110 | -0.542 (inactive) | -1.3e-05 (inactive) | 0.00425 (inactive) | 6.95% (inactive) | 14.1% (inactive) |
| COCCCN(Cc1ccccn1)S(=O)(=O)Cc1ccccc1 | 510 | -9.9% (inactive) | 4.7% (inactive) | 97.4 | 10% (inactive) | 102 | -0.517 (inactive) | 8e-06 (inactive) | 0.00578 (inactive) | 3.22% (inactive) | 15.9% (inactive) |
| Cc1cc2ccccn2c1C(=O)c1ccncc1 | 602 | -0.6% (inactive) | 11.7% (inactive) | 77.4 | -1.7% (inactive) | 111 | -0.62 (inactive) | 9.9e-07 (inactive) | 0.00577 (inactive) | 11% (inactive) | -0.108% (inactive) |
| O=C(COC(=O)c1cncc(Br)c1)NCCC1=CCCCC1 | 555 | -7.6% (inactive) | 6% (inactive) | 107 | -26.8% (inactive) | 116 | -0.338 (inactive) | -3.9e-05 (inactive) | 0.00679 (inactive) | 1.87% (inactive) | 25.9% (inactive) |
| CCC1CCCCN1CCNS(=O)(=O)c1ccc2c(c1)oc(=O)n2C (centres undefined) | 809 | 1.8% (inactive) | 19.9% (inactive) | 97.2 | -92.7% (inactive) | 116 | -0.581 (inactive) | -4.9e-05 (inactive) | 0.00605 (inactive) | 14.3% (inactive) | 39.8% (inactive) |
| CCOC(=O)c1ccccc1NC(=O)c1cc2sccc2n1C | 740 | -42.9% (inactive) | 5.5% (inactive) | 107 | -20.5% (inactive) | 101 | -0.483 (inactive) | 1.4e-05 (inactive) | 0.00572 (inactive) | -3.63% (inactive) | -15.2% (inactive) |
| CCOC(=O)N1CCN(C(c2ccc(Cl)cc2)c2sc3nc(C)nn3c2O)CC1 (centres undefined) | 709 | -8% (inactive) | 0.3% (inactive) | 104 | -25% (inactive) | 106 | -0.412 (inactive) | -3.7e-05 (inactive) | 0.00503 (inactive) | 9.66% (inactive) | 19.5% (inactive) |
| O=C1CCCC2=C1C(c1cccc(Br)c1)n1nc(-c3ccco3)nc1N2 (centres undefined) | 568 | -1.5% (inactive) | -10.2% (inactive) | 100 | 11.1% (inactive) | 109 | -0.523 (inactive) | -2.2e-05 (inactive) | 0.00646 (inactive) | 9.76% (inactive) | 24.2% (inactive) |
| CCOC(=O)N1CCC(N2C(=O)c3ccc(C(=O)NCc4ccco4)cc3C2=O)CC1 | 646 | -6.1% (inactive) | 0.7% (inactive) | 96.3 | -40.8% (inactive) | 126 | -0.59 (inactive) | -2.2e-06 (inactive) | 0.00518 (inactive) | 7.39% (inactive) | 26.2% (inactive) |
| COc1ccccc1-c1nnc(SCC(=O)NC2CCCCC2)o1 | 490 | -7.8% (inactive) | -6.8% (inactive) | 76 | -86% (inactive) | 104 | -0.56 (inactive) | 5e-05 (inactive) | 0.00636 (inactive) | -1.61% (inactive) | 30.3% (inactive) |
| Cc1cc(OCC(=O)NCCO)cc(C)c1Cl | 419 | -2.3% (inactive) | 11.1% (inactive) | 73.3 | 28.3% (inactive) | 92.3 | -0.428 (inactive) | 2.8e-05 (inactive) | 0.00371 (inactive) | -0.456% (inactive) | 24.5% (inactive) |
| COC(=O)C1(C(F)(F)F)N=C2Sc3ccccc3N2C(N2CCOCC2)=N1 (centres undefined) | 760 | -8.1% (inactive) | 8.1% (inactive) | 76.2 | -62.6% (inactive) | 107 | -0.54 (inactive) | -4.9e-05 (inactive) | 0.00667 (inactive) | 11.6% (inactive) | 26.4% (inactive) |
| C[C@H](NC(=O)NCc1cccs1)C(=O)O | 378 | 4.3% (inactive) | -9.8% (inactive) | 102 | -52.5% (inactive) | 72.1 | -0.576 (inactive) | -5.7e-05 (inactive) | 0.00368 (inactive) | 5.25% (inactive) | 4.63% (inactive) |
| COc1ccc(N(CC(=O)O)S(=O)(=O)c2ccc(OC)c(OC)c2)cc1 | 501 | -2.1% (inactive) | -12.1% (inactive) | 99 | -11.5% (inactive) | 111 | -0.475 (inactive) | 6.8e-05 (inactive) | 0.00634 (inactive) | 15.4% (inactive) | 22.3% (inactive) |
| O=C(CN1CCN(c2cccc(Cl)c2)CC1)N1CCCC1 | 330 | -8.7% (inactive) | 19.2% (inactive) | 73 | -69% (inactive) | 87.6 | -0.581 (inactive) | -1.8e-05 (inactive) | 0.00658 (inactive) | -11.1% (inactive) | -35.4% (inactive) |
| CCN(CC)CCn1c(=N)n(CCO)c2ccccc21 | 592 | 0.2% (inactive) | 19.1% (inactive) | 95.6 | -30.1% (inactive) | 91.5 | -0.376 (inactive) | 1.5e-05 (inactive) | 0.00357 (inactive) | 7.52% (inactive) | 39.8% (inactive) |
| CCCNS(=O)(=O)c1ccc(OCC(=O)NCc2ccc3c(c2)OCO3)cc1 | 434 | 1.7% (inactive) | -1.9% (inactive) | 108 | -93.9% (inactive) | 106 | -0.368 (inactive) | -6.9e-05 (inactive) | 0.00408 (inactive) | 12.8% (inactive) | 17.9% (inactive) |
| CCCC(=O)NCCc1cc2c(C)ccc(C)c2[nH]c1=O | 592 | -4.8% (inactive) | -1.1% (inactive) | 114 | -9% (inactive) | 117 | -0.557 (inactive) | -2.9e-05 (inactive) | 0.00601 (inactive) | 9% (inactive) | 10.9% (inactive) |
| COC(=O)CSc1cc(C)nc(NC(C)=O)n1 | 703 | 11% (inactive) | -16.4% (inactive) | 98.3 | -5.3% (inactive) | 110 | -0.586 (inactive) | -4.5e-05 (inactive) | 0.0055 (inactive) | 6.12% (inactive) | 17.7% (inactive) |
| O=C(COc1ccc(=O)n(-c2ccccc2)n1)Nc1ccccc1 | 600 | 8% (inactive) | -6.4% (inactive) | 114 | 23.8% (inactive) | 119 | -0.471 (inactive) | 7.6e-06 (inactive) | 0.00619 (inactive) | 9.72% (inactive) | 23.6% (inactive) |
| COc1cc(OC)c(NC(=O)c2ccco2)cc1Cl | 363 | 2.2% (inactive) | 12.2% (inactive) | 110 | -1.1% (inactive) | 106 | -0.407 (inactive) | -4.6e-05 (inactive) | 0.00173 (inactive) | 21.8% (inactive) | 35% (inactive) |
| CC(C)COC(=O)NCC12C=CC(O1)C1C(=O)N(c3ccc(Cl)cc3)C(=O)C12 (centres undefined) | 280 | -0.5% (inactive) | -14.3% (inactive) | 104 | 5.7% (inactive) | 119 | -0.447 (inactive) | -0.000376 (inactive) | 0.005 (inactive) | -5.72% (inactive) | 0.93% (inactive) |
| C=CCOC(=O)C1=C(C)OC(N)=C(C#N)C1c1ccc2c(c1)OCO2 (centres undefined) | 229 | 13.4% (inactive) | -3% (inactive) | 90.4 | 9.6% (inactive) | 136 | -0.602 (inactive) | -3.1e-05 (inactive) | 0.00567 (inactive) | -2.6% (inactive) | 7.38% (inactive) |
| CN(Cc1ccccc1)c1nc2c(c(=O)[nH]c(=O)n2C)n1Cc1ccccc1Cl | 364 | -1% (inactive) | -1.2% (inactive) | 108 | -18.5% (inactive) | 102 | -0.6 (inactive) | -2.7e-05 (inactive) | 0.00484 (inactive) | 16% (inactive) | 23.3% (inactive) |
| CC(C)N(C(=O)CSc1nnc(-c2cc3ccccc3cc2O)n1Cc1ccco1)C(C)C | 836 | 6.2% (inactive) | -6.1% (inactive) | 107 | 4.9% (inactive) | 102 | -0.47 (inactive) | -2.4e-05 (inactive) | 0.00627 (inactive) | -4.55% (inactive) | 7.55% (inactive) |

From PubChem BioAssay
